VACV mCherry inh: inhibitors of vaccinia virus infection (mCherry reporter signal); Vaccinia virus mCherry reporter infection, fluorescence; Potency, µM (top dose mostly 36.5 µM), inactives show at the highest dose activity change, negative = inhibition, most hits filed as inhibitors; hit rate 0.63% among 310,000; calls by dose curve; tested in A549 cells; further: potency means the concentration at half of the fitted maximal effect; nearly all actives have a fitted effect of over 35% in size
HCMV antiviral: human cytomegalovirus inhibition | HFF cells, HCMV-luciferase reporter, 72 h; hits give low values | activity change, negative = inhibition, % at 57.5 µM | hit rate 4.5% among 410,000; in the data active means activity change below about -60%; inconclusive means no clear call, values can overlap the other calls; inactive means above about -39%
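Luciferase read-out from HCMV-luciferase-infected HFFs (MOI 1 PFU/cell) 72 h post infection at 37C; compounds added after 16 h cell attachment; activity normalized between buffer-only basal and Salinomycin (10uM) inhibitor controls.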
FMDV antiviral: foot and mouth disease virus antiviral activity. FMDV antiviral cell-based qHTS. Potency, µM (series often up to 57.9 µM), without a hit: at the top dose activity change, negative = inhibition, usual class: inhibitors. hit rate 1.2% among 410,000; calls by dose curve; tested in HEK293T cells; further: read-out not given here; potency means the concentration at half of the fitted maximal effect; nearly all actives have a fitted effect of over 45% in size
Vaccinia Venus: inhibitors of vaccinia virus (Venus reporter) | Potency, µM (top dose mostly 36.5 µM), for the others: at the highest dose activity change, negative = inhibition, usual class: inhibitors | AID 720580 | Vaccinia virus Venus reporter expression, fluorescence | hit rate 0.46% among 330,000; calls by dose curve; tested in A549 cells; further: potency means the concentration at half of the fitted maximal effect; nearly all actives have a fitted effect of over 30% in size
HCV inhibitor: blocks hepatitis C virus | Huh7.5.1 HCVcc-Cre infection, luciferase reporter, 44 h | Potency, µM (highest dose often 41.8 µM), for inactives: at the highest dose activity change, negative = inhibition, usual class: inhibitors | hit rate 3.4% among 340,000 | AID 651820; active means well fitted inhibition curve with a large enough effect; inconclusive means small, poorly fitted or top-dose-only effect, or another doubt; inactive means no such curve, though single readings can be large or run the other way; further: potency means the concentration at half of the fitted maximal effect
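Whole-lifecycle infectious HCVcc-Cre system; cells 1,000/well, compound then virus (~0.5 moi) added 4 h after plating, 44 h culture. Luciferase read 15 sec following 15 min substrate incubation, room temp.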
* marks the source's active call; other numbers are inactive results; i = inactive; ? = inconclusive; / = no result shown. Most compounds without a hit are left out; they make up all but 7.3% or so of the library. On the % scale 0 is the no-effect control and ±100 the full control effect.

SMILES | VACV mCherry inh | HCMV antiviral | FMDV antiviral | Vaccinia Venus | HCV inhibitor
O=C(Nc1cccc(S(=O)(=O)N2CCCCC2)c1)c1ccc(S(=O)(=O)C(F)F)cc1 | -22% | -64* | 28µM* | -28% | ?
C=CCn1c(=N)n(CC(=O)c2ccc(Br)cc2)c2ccccc21 | -27% | 51 | ? | -25% | -5%
CCCN1CCN(CCNC(=O)Nc2ccc(OC)c(OC)c2)CC1 | -3% | 8 | -8% | 3% | /
COc1ccc2cc(C(=O)CS(=O)(=O)c3ccc(Cl)cc3)c(=O)oc2c1 | / | -10 | / | / | /
CCOc1ccc(-n2c(C)c(C(C)=O)c3cc(OC(C)=O)ccc32)cc1 | / | -78* | ? | / | ?
N#C/C(=C(/O)c1ccc([N+](=O)[O-])cc1)c1nnc2n1CCCCC2 | -10% | -34 | -12% | -3% | 3%
Cc1ccc(C(=O)N2CCOc3ccc(CN4CCN(Cc5ccccn5)CC4)cc3C2)cc1 | -6% | / | 7% | -3% | /
CCCN1CNc2c(c(=O)[nH]c(=S)n2CCc2cc(Cl)cc(Cl)c2)C1 | 0% | / | / | -8% | /
Cc1ccccc1CCNC(=O)Cn1nc(C)c2c(C)n(-c3ccccc3)nc2c1=O | / | -39 | -17% | / | ?
O=[N+]([O-])c1cc(S(=O)(=O)N2CCCC2)ccc1O | -11% | 16 | -10% | -9% | 13%
Oc1ccc(N=Nc2c(O)ccc3ccccc23)cc1 | ? | -9 | / | -26% | 14µM*
Fc1ccc(NC(=S)NCc2ccccc2Cl)cc1 | i | -70* | 20% | -19% | -14%
Cc1c(NC(=O)/C=C/c2cn(-c3ccccc3)nc2-c2ccc(F)cc2)c(=O)n(-c2ccccc2)n1C | ? | 0 | -17% | -16% | 11µM*
Cc1cccn2c(=O)nc(SCC(=O)Nc3ccc4c(c3)OCO4)nc12 | -16% | -6 | -1% | -7% | -2%
Cc1ccc(CSCCC(=O)N2CCN(c3ccc(F)cc3)CC2)cc1 | -16% | ? | -19% | -10% | /
C=CCNC(=O)C(=O)Nc1ccc2c(c1)N(S(=O)(=O)c1cccs1)CCC2 | ? | -9 | -5% | ? | ?
C[C@H]1COc2cccc(N(C)CCO)c2S(=O)(=O)N1 | i | -33 | -13% | -16% | /
Nc1nccc(-c2ccc(-n3cnc4ccccc43)cc2)n1 | i | -70* | 14% | -19% | -7%
S=C(N/N=C/c1ccccc1Cl)Nc1cccc(Cl)c1Cl | / | -65* | -5% | / | -27%
CCn1c(CNC(=O)c2ccco2)nnc1SCC(=O)Nc1cc(F)ccc1C | -21% | -22 | -8% | -10% | 3%
CCCC(=O)N1CCN(c2nc3ccc(Br)cc3s2)CC1 | / | -68* | 3% | / | 10µM*
COc1ccc(-c2cn3c(n2)sc2cc(C(=O)NCCc4ccc(OC)cc4OC)ccc23)cc1 | -6% | / | -12% | -7% | /
CC(=O)c1ccccc1NC(=O)CSc1nc2ccccc2c(=O)n1CCCN1CCOCC1 | -11% | -22 | ? | -5% | -12%
CCCCCOc1ccccc1CN1C(=O)C(=O)c2cc(C)ccc21 | i | -93* | 0% | -11% | /

Compound activity as filed in PubChem BioAssay.
